# Assay results: PubChem BioAssay AID686978 (National Center for Advancing Translational Sciences (NCATS), 2013)
# In all, about 420,000 compounds went through this assay and about 64,000 (15%) were called active. Not shown: some 27% with an inconclusive outcome. Calls come from the whole dose curve; as a rule, active = well fitted inhibition curve with a large enough effect; inconclusive = small, poorly fitted or top-dose-only effect; inactive = flat fitted curve, though single readings scatter. Only a sample is shown.
# Assay: qHTS for Inhibitors of human tyrosyl-DNA phosphodiesterase 1 (TDP1): qHTS in cells in absence of CPT; note: nearly all actives have a fitted effect of over 55% in size
# Conditions: DT40 Tdp1-/- hTDP1 cells, no CPT, ATP luminescence, 48 h; activity change, negative = growth inhibition: at 46.2 µM (top of the series)
# Procedure, shortened: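 DT40 Tdp1-/-;hTDP1 cells, no CPT (DMSO vehicle only), 400 cells/well; compounds pin-transferred; ≥48 hr, 37 °C; CellTiter-Glo 30 min RT dark, luminescence read.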
# % is set by controls: 0 for no effect and ±100 for the full control effect; potency is the fitted concentration of half-maximal effect.
SMILES,"activity change, negative = growth inhibition",Potency
CCOC(=O)c1c(-c2ccc(-c3ccccc3)cc2)csc1NC(=O)CCC(=O)O,15.5% (inactive),
O=c1[nH]c(CN2CCOCC2)nc2cc(Cl)ccc12,-17.7% (inactive),
CCc1ccc(CN(C)C(C)C(=O)Nc2ccc(S(=O)(=O)N3CCCC3)cc2)cc1 (configuration not stated),,16.4 µM (active)
CN(C(=O)CCN1C(=O)/C(=C/c2ccccc2F)SC1=S)C1CCS(=O)(=O)C1 (configuration not stated),,23.1 µM (active)
CC1CCN(CCCn2c(SCC(=O)NC3CCCC3)nc3ccccc3c2=O)CC1,15.5% (inactive),
Cc1ccc(C(=O)N2CCN(C(=O)N3CCOCC3)CC2)cc1,-0.848% (inactive),
O=C(CC(c1ccccc1)c1ccccc1)NCC(O)c1ccc([N+](=O)[O-])cc1 (configuration not stated),-29.9% (inactive),
COc1ccc(CNc2nc3c(c(=O)[nH]c(=O)n3C)n2Cc2ccccc2)cc1,5.15% (inactive),
O=C(CSc1nc2ccccc2c(=O)n1CCCO)NC1CC1,24.5% (inactive),
O=C(NC1CCCCC1)C1CC(=O)N(CCc2ccccc2)C1 (configuration not stated),1.22% (inactive),
COc1cccc(CNc2nc3nc4c(c(=O)n3[nH]2)CCC4)c1,-4.84% (inactive),
COC(=O)Cn1c2ccc(C)cc2c2nc(C)sc21,-12.8% (inactive),
O=C(CSc1nnnn1-c1ccccc1)NCc1ccco1,-4.79% (inactive),
COCCN(C(=O)C(C)C)c1nnc(-c2ccc(C(C)(C)C)cc2)s1,,20.6 µM (active)
COc1ccccc1CNC(=O)C1CCN(C(=O)[C@@H]2Cc3ccccc3CN2)CC1,5.32% (inactive),
Cc1cc(=O)oc(C)c1C(=O)NCc1ccc(F)cc1,1.68% (inactive),
CC1(C)CC(=O)C(N=Nc2c(F)cccc2F)=C(O)C1,-7.33% (inactive),
CCO/N=C(/C)c1c(O)cc(-c2ccccc2)n(-c2ccccc2)c1=O,-24.7% (inactive),
CC(=O)Nc1ccc(-c2nc3ccccc3o2)cc1,9.6% (inactive),
CC1=CC=CC2=N/C(=N\S(=O)(=O)c3ccc(F)cc3F)c3ccccc3CN12,-23.1% (inactive),
c1ccc(-c2cc(-c3nnc4sc(-c5ccccn5)nn34)[nH]n2)cc1,,13 µM (active)
CC(C)CN1C(=O)CN(S(C)(=O)=O)CC1(C)C(=O)NCc1ccccc1 (configuration not stated),8.49% (inactive),
Cc1c(-c2cccc(NC(=O)C(C)(C)C)c2)nc2ncccn12,-3.43% (inactive),
CC(=O)N1c2ccccc2CC1C(=O)N1CCN(c2ccc(F)cc2)CC1 (configuration not stated),-10.2% (inactive),

SMILES,"activity change, negative = growth inhibition",Potency
Cc1c(C)c2ccc(OCC(=O)N3CCC(C(=O)O)CC3)c(C)c2oc1=O,-1.1% (inactive),
Clc1cc(NC2CCCCC2)ncn1,-1.91% (inactive),
Cc1ccc(CCCOC(=O)C[N+]2(C)CCCCC2)cc1,-5.38% (inactive),
Cc1cc(C(=O)OC(C)C(=O)Nc2cccc(S(=O)(=O)N3CCOCC3)c2)c(C)o1 (configuration not stated),-31.2% (inactive),
C=CCN1C(=O)c2ccc(C(=O)N3CCC(C(=O)OCC)CC3)cc2C1=O,-1.68% (inactive),
O=C(c1cc(-c2ccccc2O)on1)N1CCCC1,-3.42% (inactive),
Oc1ccc(N=Cc2sc3ccccc3c2Cl)cc1,,10.3 µM (active)
Nc1ccccc1SC(C[N+](=O)[O-])c1ccccc1 (configuration not stated),,2.31 µM (active)
O=C(NCCc1ccccc1)c1c[nH]c2ccc(F)cc2c1=O,-17.7% (inactive),
CSCC(=O)N1CCCC(C(=O)c2cc(F)ccc2F)C1 (configuration not stated),-24.5% (inactive),
O=C(CN1CCC(NC(=O)C2CC2)CC1)Nc1ccccc1[N+](=O)[O-],-8.6% (inactive),
CCOC(=O)N1CCN(C(=O)C2CCCN(c3ncnc4c3sc3cccc(F)c34)C2)CC1 (configuration not stated),,6.51 µM (active)
CC(C)(C)c1cc(=O)n2c(nc3ccccc32)[nH]1,-13.8% (inactive),
COc1cc(NC(=O)C2CC(c3ccccc3O)=NO2)c(OC)cc1Cl (configuration not stated),-15% (inactive),
COCCn1nnnc1CN1CCC(NC(=O)Nc2cccc(OC)c2)CC1,-6.87% (inactive),
CC(=O)Nc1ccc(S(=O)(=O)N2CCSCC2)cc1,-22.9% (inactive),
Cc1ccc(-c2cn3c(n2)sc2cc(C(=O)NCCCc4ccccc4)ccc23)cc1,,8.2 µM (active)
COc1ccccc1OCCn1c(SCC(N)=O)nc2ccccc21,-6.59% (inactive),
Fc1ccc2nc(N3CCCCC3)sc2c1,3.23% (inactive),
Cc1ccc(C)c(NC(=S)NNC(=O)c2csc(C)c2)c1,,18.4 µM (active)
Cc1ccc(N2C(=O)C3C(c4ccccc4)(C2=O)C3(c2ccccc2)c2ccccc2)cc1 (configuration not stated),,13 µM (active)
O=S(=O)(c1ccccc1)c1nc(Cc2ccccc2)oc1N1CCOCC1,-22.2% (inactive),
Cc1cc(NC(=O)COn2nnc3ccccc32)no1,-17.8% (inactive),
CCn1c(SCC(=O)Nc2sc(C)c(C)c2C#N)nnc1C1CC1,6.18% (inactive),

SMILES,"activity change, negative = growth inhibition",Potency
Cc1ccc(C(=O)N2CC(=O)Nc3ccccc32)o1,0.857% (inactive),
S=C(c1ccccc1)N1CCCC1,,inactive
CCC(=C/c1sc2ccc3ccccc3c2[n+]1C)/C=C1\Sc2ccc3ccccc3c2N1C,,0.092 µM (active)
O=C(Cn1cnc([N+](=O)[O-])n1)NCCc1ccccc1,2.11% (inactive),
CCCOc1ccc(Cn2c(O)cc(=O)[nH]c2=O)cc1,2.12% (inactive),
CC12C(=O)N(c3ccccc3)C(=O)C1C(c1ccccc1)N1CCCN12 (configuration not stated),-2.82% (inactive),
COc1cc(C(=O)N2CCOC23CCN(Cc2ccccc2)CC3)cc(OC)c1OC,-18.3% (inactive),
COc1ccc(OC)c(NC(=O)c2cnn(-c3ccccc3Cl)c2NC(=O)c2ccco2)c1,-17.9% (inactive),
O=C(CSc1nc2c(c(=O)[nH]1)CN(Cc1ccc(F)cc1)CC2)Nc1ccccc1Cl,0.998% (inactive),
COc1ccc(C(=O)OCC(=O)NCCCc2ccccc2)cc1OC,-25.8% (inactive),
Cc1cc(C)nc(S/C=C/C(=O)c2ccccc2)n1,,2.59 µM (active)
CS(=O)(=O)N1CCN(C(=O)CSc2ccccc2)CC1,-5.6% (inactive),
COc1ccccc1C(c1nnnn1CC1CCCO1)N1CCN(c2ccccc2)CC1 (configuration not stated),-0.572% (inactive),
CCO[C@@H]1OC(C(=O)N2CCOCC2)=C[C@H](C)[C@H]1CCCO,-6.76% (inactive),
O=C(O)c1ccc(N=NN2CCOCC2)cc1,-15.9% (inactive),
Cc1ccc(C)c(N2CCN(C(=O)CN3C(=O)COc4ccc(S(=O)(=O)N5CCCCCC5)cc43)CC2)c1,,16.4 µM (active)
COC(=O)c1ccc(OCC(O)CN(CCO)CC(O)Cn2ccc3ccccc32)cc1 (configuration not stated),-27.5% (inactive),
Cc1cnc(C(=O)N2CCCC(N3CCN(c4ccccc4F)CC3)C2)cn1 (configuration not stated),-24.2% (inactive),
CC(C)CCN1NC2(CCC(C)CC2)NC1=S (configuration not stated),2.78% (inactive),
CC(OC(=O)CCC(=O)c1ccccc1)C(=O)Nc1ccc(F)cc1 (configuration not stated),-20.1% (inactive),
Cc1nn(C)c(C)c1S(=O)(=O)N1CCC(CO)(Cc2ccc(Cl)cc2)CC1,,16.4 µM (active)
COC(=O)C1=C(NC(=O)C(C)(C)C)CCS1,-2.33% (inactive),
CC(C)C(=O)Nc1ccc2oc(=O)ccc2c1,9.1% (inactive),
CCC(=O)Nc1ccc(C(=O)Nc2ccc3c(c2)C(=O)N(CC2CCCO2)C3=O)cc1 (configuration not stated),-10.2% (inactive),
